Results: PubChem BioAssay (Tox21)
Values joined by “and” are separate entries in the source; they are usually repeats but may differ in a detail not shown here. Equal values may be shown once. Records with an inconclusive call do not appear. Entries that show only a call come without a potency. Some compounds were tested as several samples or in several runs, with calls that do not always agree. Active and inactive are the calls of the source. Calls come from the whole dose curve; as a rule, active = well fitted activation curve with a large enough effect in the repeat runs; inconclusive = weak or mixed curves; inactive = flat fitted curve, though single readings scatter.

assay: A CellTox Green Cytotoxicity Assay to monitor cytotoxicity in HepG2 cells - 16 hour (AID 1224876); details: CellTox Green fluorescence; series mostly up to 76.8 µM; note: nearly all actives have a fitted effect of over 45% in size
Source text: National Center for Advancing Translational Sciences [NCATS]
NIH Chemical Genomics Center [NCGC]
U.S. Environmental Protection Agency [EPA]
National Institutes of Environmental Health Sciences [NIEHS]
National Toxicology Program [NTP]
Cell-based models are critical for drug discovery. Determining the natural cytotoxic effects resulting from test compounds is an essential research activity. A CellTox Green Cytotoxicity Assay to monitor cytotoxicity in real time of continues cell culture during 40 hours of the compound treatment was used to screen Tox21 10K library compounds in HepG2 cells. CellTox Green Cytotoxicity Assay is a nonlytic, homogeneous, biofluorescent method to measure cytotoxicity in cell culture after experimental manipulation. The assay system uses a proprietary asymmetric cyanine dye that is excluded from viable cells but preferentially stains the dead cell's DNA. […] Viable cells produce no appreciable increases in fluorescence. Therefore, the fluorescence signal produced by the binding interaction with dead cell DNA is proportional to cytotoxicity.
The mixture of HepG2 cell suspension and reagents were dispensed at 600cells/6 ul/well in 1536-well tissue culture treated black solid bottom plates using a Multidrop dispenser. After the assay plates were incubated at a 37 C/5% CO2 incubator for 5 hours, 23 nL of compounds dissolved in DMSO, positive and negative controls was transferred to the assay plate by a pintool work station. The plates were incubated at 37 C for 40 hours. The fluorescence intensity were measured at 0h, 8h, 16h, 24h, 32h and 40h time points using ViewLux plate reader during compound treatment.
Potency is the fitted concentration of half-maximal effect.

| SMILES | Potency |
| --- | --- |
| Nc1ccc(Nc2ccccc2)cc1 | inactive |
| O=C=Nc1ccc(Cc2ccc(N=C=O)cc2)cc1 | inactive |
| CCCCOCCOCCOCCO | inactive |
| Nc1ccc(Cl)cc1Cl | inactive |
| O=P(O)(O)O | inactive |
| O=C(Nc1ccc(Cl)cc1)Nc1ccc(Cl)c(Cl)c1 | inactive |
| CCCC(=O)O | inactive |
| CCCCNS(=O)(=O)c1ccccc1 | inactive |
| Nc1ccccc1N | 56.2 µM (active) and inactive |
| Cc1cccc(C(=O)O)c1 | inactive |
| O=CCCCC=O | inactive |
| CCC(C)OC(=O)c1ccc(O)cc1 (stereo not given) | inactive |
| C[C@]12CCC(=O)C=C1CC[C@@H]1[C@@H]2C(=O)C[C@@]2(C)[C@H]1CC[C@]2(O)C(=O)CO | inactive |
| COC(=O)c1ccccc1 | inactive |
| C[Si](C)(C)O[Si](C)(C)C | inactive |
| Cc1cccc([N+](=O)[O-])c1C | inactive |
| Cc1ncc[nH]1 | inactive |
| O=C(c1ccccc1)c1ccccc1O | inactive |
| CCCCC(CC)COCC1CO1 (stereo not given) | inactive |
| COc1cc([C@@H]2c3cc4c(cc3[C@H](O)[C@H]3COC(=O)[C@H]23)OCO4)cc(OC)c1OC | inactive |

| SMILES | Potency |
| --- | --- |
| C=CC(C)(CCC=C(C)C)OC(C)=O (stereo not given) | inactive |
| CCCCOCCOCCO | inactive |
| Nc1ccc(S(=O)(=O)Nc2cnc3ccccc3n2)cc1 | inactive |
| CN1C(C(=O)Nc2ccccn2)=C(O)c2ccccc2S1(=O)=O | inactive |
| S=C(NC1CCCCC1)NC1CCCCC1 | inactive |
| O=Cc1ccccc1O | inactive |
| COc1ccccc1/C=C/C=O | inactive |
| C=C(C)C1CC=C(C)CC1 (stereo not given) | inactive |
| Oc1ccc(O)cc1 | inactive |
| CC(C)Oc1ccc2c(=O)c(-c3ccccc3)coc2c1 | inactive |
| O=C(OCc1ccccc1)c1ccccc1O | inactive |
| CCC(C)c1ccccc1O (stereo not given) | inactive |
| COc1ccc(C(=O)CC(=O)c2ccc(C(C)(C)C)cc2)cc1 | inactive and 67.4 nM (active) |
| C/C=C/C(=O)O | inactive |
| CCCc1c(OCCCCc2nn[nH]n2)ccc(C(C)=O)c1O | inactive |
| CC(C)=CCC/C(C)=C\CO | inactive |
| COC(=O)CCC(=O)OC | inactive |
| CC(C(=O)O)c1cccc(C(=O)c2ccccc2)c1 (stereo not given) | inactive |
| COc1ccc(OC)c(C(O)CNC(=O)CN)c1 (stereo not given) | inactive |
| Nc1ncn([C@@H]2O[C@H](CO)[C@@H](O)[C@H]2O)c(=O)n1 | inactive |
